Measurements from PubChem BioAssay (NCI).
This is part of a sample that, as a whole, favours compounds with a hit. Of some 83,000 tested, about 20% had one in any assay.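 Plates (96-well) were seeded with cells, treated with compound at one concentration, and incubated for 48 hours before percent growth was determined.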 Values without a mark were called inactive. Active and inactive are the calls of the source. The calls were made as follows: active = growth percent below 10; inactive = the rest.

The molecules below were run on HL-60(TB) leukemia (assay: NCI-60 one-dose screen, 48 h (100 = growth as untreated, 0 = no growth, -100 = all killed)). Conditions: 10 µM unless noted.
For `O=C(O)CCCCCCCCCCN1C(=O)/C(=C/c2cnc(-c3ccc(Cl)cc3)s2)SC1=S`, the growth was 33.7%.
With `COc1ccc(NC(=O)Nc2ccc(OCC(=O)N=Nc3c(O)[nH]c4ccc([N+](=O)[O-])cc34)cc2)cc1` the growth was 99%.
`CCCn1c(=O)c2[nH]c(-c3ccc(OCc4nc5ccc(C#N)cc5[nH]4)cc3)nc2n(CCC)c1=O` gave a growth of 95.4%.
For `CC(=O)C1=C(C)NC(SCC(=O)Nc2ccc(S(=O)(=O)Nc3cc(C)on3)cc2)=NC1c1ccccc1` (stereo not drawn), the growth was 100%.
In the case of `Cc1ccc2c(N)c(C(=O)Nc3ccc(OC(F)(F)F)cc3)sc2n1`, the growth was 61.6%.
With `Cc1ccc2c(c1)C(=O)/C(=C/c1c[nH]c3ccccc13)S2` the growth was 14.9%.
In the case of `Cc1c(C(=O)NNC(=O)c2ccc(Cl)cc2)nnn1-c1ccc(Br)cc1`, the growth was 102%.
In the case of `O=C(CSc1nc2ccccc2c(=O)[nH]1)NCCN1CCCCC1`, the growth was 94.4%.
`O=C(N/N=C/c1ccc(-c2ccc(O)cc2)o1)c1[nH]c2ccc(Br)cc2c1-c1ccccc1` was tested, and the growth was -20.6% (active).
For `N#Cc1c(NC(=O)c2ccc(C(O)(C(F)(F)F)C(F)(F)F)cc2)sc2c1CCC(=O)C2`, the growth was -23.4% (active).
For `COc1cc(NC(=O)CSc2nnc(-c3ccc(-c4nc5ccc(Cl)cc5[nH]4)cc3)o2)cc(OC)c1OC`, the growth was 8.77% (active).
For `Cc1nn(-c2ccccc2)c2nc(C)n(CC(=O)N/N=C/c3ccccc3O)c(=O)c12`, the growth was 7.2% (active).
Molecule `COc1ccc(SC2c3cc(OC)ccc3Oc3nc(N)c(C#N)c(N)c32)cc1` (stereo not drawn) has a growth of 64.7%.
`N#Cc1ccc(C(=O)Nn2c(N)cc3ccccc3c2=O)cc1` showed a growth of 98.5%.
With `Fc1ccc(/C=C/c2nc3ccccc3n3c(-c4ccc(Cl)cc4)nnc23)cc1` the growth was 3.61% (active).
With `CN(C)CCOc1ccc(C(=O)C2[C@H](c3ccc(Cl)cc3)[C@@H](c3ccccc3)NC23C(=O)Nc2ccc(Cl)cc23)cc1` (stereo partly drawn) the growth was -75.6% (active).
`CCCCSc1nc(NCCc2c[nH]c3ccccc23)c(C#N)c(-c2ccc(OC)cc2)n1` gave a growth of 42.5%.
In the case of `CN(C)c1nc(NCCNS(=O)(=O)c2ccc(C(=O)/C=C/c3ccc(F)cc3)cc2)nc(Nc2ccc(F)cc2)n1`, the growth was -38.7% (active).
Work on `COc1cc(CNC(=O)C[C@H](C)CCC=C(C)C)ccc1OCc1cn(-c2ccccc2Cl)nn1` yielded a growth of 41.1%.
`COc1ccc2[nH]cc(-c3nnc(N)nc3-c3cn(C)c4ncc(Br)cc34)c2c1` was tested, and the growth was 35%.
For `C[C@H](Nc1nc(NCCc2ccccc2)nc2ccccc12)c1ccccc1`, the growth was -48.2% (active).
For `COC(=O)C[C@](O)(CCCC(C)(C)O)C(=O)O[C@H]1C(OC)=C[C@@]23CCCN2CCc2cc4c(cc2[C@@H]13)OCO4`, the growth was -30.3% (active).
For `COc1ccc(-c2nc(-c3ccccc3)c(-c3ccccc3)n2-c2ccc(S(=O)(=O)Nc3ncccn3)cc2)cc1OC`, the growth was 89%.
With `O=C(Cn1c2c(sc1=O)[C@H]1[C@@H](O)[C@@H](O)[C@H](O)[C@@H]1CS2)N1CCOCC1` the growth was 109%.
`COc1ccc(Nc2nnc(-c3c[nH]c4ccccc34)o2)cc1` showed a growth of 29.8%.
For `Cc1ccc(NC(=O)[C@]23CCC(C)(C)CC2C2=CCC4[C@@]5(C)C[C@@H](O)[C@H](O)[C@@](C)(CO)C5CC[C@@]4(C)[C@]2(C)CC3)cc1` (stereo partly drawn), the growth was -15.4% (active).
Work on `Cc1cc(=O)oc2cc(OCCCCOc3ccc(/C=C/C(=O)Nc4ccccc4[N+](=O)[O-])cc3)ccc12` yielded a growth of 101%.
Work on `Cc1nn(-c2ccccc2)c2nc(C)n(CC(=O)N/N=C/c3cccc([N+](=O)[O-])c3)c(=O)c12` yielded a growth of 99%.
In the case of `C#CCNC(=O)CCC(=O)OC[C@]12CC[C@@H](C(=C)C)[C@@H]1C1CC[C@@H]3[C@@]4(C)CCCNC(C)(C)[C@@H]4CC[C@@]3(C)[C@]1(C)CC2` (stereo partly drawn), the growth was -39% (active).
In the case of `O=c1[nH]c2ccccc2cc1CSc1ccc(Nc2nccc(-c3ccc(C(F)(F)F)cc3)n2)cc1`, the growth was 69.5%.
With `COc1cccc(COc2ccc(NC(=O)Nc3ccc(Cl)c(C(F)(F)F)c3)cc2)c1` the growth was 17.8%.
Molecule `CC(=O)Nc1ccc(-c2cn(-c3cccc(C(=O)Nc4cccc(OC(F)(F)F)c4)c3)nn2)cn1` has a growth of 95.1%.
In the case of `Cc1sc2c(c1C)C(c1ccc(Cl)cc1)=N[C@@H](CC(=O)NCCCCCNC(=O)COc1ccc(C3CCC(=O)NC3=O)cc1)c1nnc(C)n1-2` (stereo partly drawn), the growth was -16.6% (active).
